JMJD2A Tudor inh = qHTS Assay for Inhibitors of JMJD2A-Tudor Domain; Potency, µM (highest dose often 114 µM), hits mostly inhibitors; AlphaScreen JMJD2A-Tudor / H3K4me3 peptide binding; 4.4% of 390,000 active; AID 504339, 2011; Lysine-specific demethylase 4A (Homo sapiens), O75164; further: nearly all actives have a fitted effect of over 50% in size
G9a block = qHTS Assay for Inhibitors of Histone Lysine Methyltransferase G9a. G9a H3K9 monomethylation, AlphaScreen, 2 h. Histone-lysine N-methyltransferase EHMT2 (Homo sapiens), Q96KQ7. 8.8% of 350,000 active. AID 504332, 2011. Potency, µM (series often up to 102 µM), most hits filed as inhibitors; further: nearly all actives have a fitted effect of over 75% in size
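G9a (20 nM) was preincubated 15 min with compound, then reacted 2 h at room temperature with 500 nM biotin-H3K9 peptide and 20 µM SAM. Monomethyl-H3K9 detected by AlphaScreen using anti-H3K9me1 antibody.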
VDR inh = Inhibitors of the vitamin D receptor (VDR): qHTS; VDR-SRC2-3 peptide fluorescence polarization, 2 h; Potency, µM, usual class: inhibitors; 0.93% of 400,000 active; AID 504847, 2011
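Measured by FP: displacement of SRC2-3 coactivator peptide from VDR by library compounds, following a two-hour ambient incubation.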
HP1b chromo inh = HTS for Inhibitors of HP1-beta Chromodomain Interactions with Methylated Histone Tails; Chromobox protein homolog 1 (Homo sapiens), P83916; AlphaScreen HP1-beta / biotin-H3K9me3 peptide binding; Potency, µM (top dose mostly 114 µM), most hits filed as inhibitors; 0.56% of 390,000 active; AID 540317, 2011; further: nearly all actives have a fitted effect of over 70% in size
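Compound inhibition of the preformed complex between 50 nM HP1-beta and 50 nM biotinylated H3K9me3 peptide was read by AlphaScreen. Buffer was PBS pH 7.4 with 0.01% Tween-20. Incubations ran 30 min at room temperature, with 10 ug/mL donor/acceptor beads.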
PLK1 PBD inh = qHTS for Inhibitors of PLK1-PDB (polo-like kinase 1 - polo-box domain): Primary Screen | Plk1 PBD binding of FITC phosphopeptide, fluorescence polarization | Potency, µM, hits mostly inhibitors | 2.8% of 360,000 active | AID 720504, 2013; further: series mostly up to about 57 µM; nearly all actives have a fitted effect of over 65% in size
BAZ2B inh = qHTS Assay for Inhibitors of BAZ2B; Potency, µM (top dose mostly 114 µM), most hits filed as inhibitors; Bromodomain adjacent to zinc finger domain protein 2B (Homo sapiens), Q9UIF8; AID 504333, 2011; AlphaScreen BAZ2B-H3K14Ac peptide displacement; 4.4% of 360,000 active; further: nearly all actives have a fitted effect of over 60% in size
Target sequence (Q9UIF8 whole entry, looked up, the tested form may be a part): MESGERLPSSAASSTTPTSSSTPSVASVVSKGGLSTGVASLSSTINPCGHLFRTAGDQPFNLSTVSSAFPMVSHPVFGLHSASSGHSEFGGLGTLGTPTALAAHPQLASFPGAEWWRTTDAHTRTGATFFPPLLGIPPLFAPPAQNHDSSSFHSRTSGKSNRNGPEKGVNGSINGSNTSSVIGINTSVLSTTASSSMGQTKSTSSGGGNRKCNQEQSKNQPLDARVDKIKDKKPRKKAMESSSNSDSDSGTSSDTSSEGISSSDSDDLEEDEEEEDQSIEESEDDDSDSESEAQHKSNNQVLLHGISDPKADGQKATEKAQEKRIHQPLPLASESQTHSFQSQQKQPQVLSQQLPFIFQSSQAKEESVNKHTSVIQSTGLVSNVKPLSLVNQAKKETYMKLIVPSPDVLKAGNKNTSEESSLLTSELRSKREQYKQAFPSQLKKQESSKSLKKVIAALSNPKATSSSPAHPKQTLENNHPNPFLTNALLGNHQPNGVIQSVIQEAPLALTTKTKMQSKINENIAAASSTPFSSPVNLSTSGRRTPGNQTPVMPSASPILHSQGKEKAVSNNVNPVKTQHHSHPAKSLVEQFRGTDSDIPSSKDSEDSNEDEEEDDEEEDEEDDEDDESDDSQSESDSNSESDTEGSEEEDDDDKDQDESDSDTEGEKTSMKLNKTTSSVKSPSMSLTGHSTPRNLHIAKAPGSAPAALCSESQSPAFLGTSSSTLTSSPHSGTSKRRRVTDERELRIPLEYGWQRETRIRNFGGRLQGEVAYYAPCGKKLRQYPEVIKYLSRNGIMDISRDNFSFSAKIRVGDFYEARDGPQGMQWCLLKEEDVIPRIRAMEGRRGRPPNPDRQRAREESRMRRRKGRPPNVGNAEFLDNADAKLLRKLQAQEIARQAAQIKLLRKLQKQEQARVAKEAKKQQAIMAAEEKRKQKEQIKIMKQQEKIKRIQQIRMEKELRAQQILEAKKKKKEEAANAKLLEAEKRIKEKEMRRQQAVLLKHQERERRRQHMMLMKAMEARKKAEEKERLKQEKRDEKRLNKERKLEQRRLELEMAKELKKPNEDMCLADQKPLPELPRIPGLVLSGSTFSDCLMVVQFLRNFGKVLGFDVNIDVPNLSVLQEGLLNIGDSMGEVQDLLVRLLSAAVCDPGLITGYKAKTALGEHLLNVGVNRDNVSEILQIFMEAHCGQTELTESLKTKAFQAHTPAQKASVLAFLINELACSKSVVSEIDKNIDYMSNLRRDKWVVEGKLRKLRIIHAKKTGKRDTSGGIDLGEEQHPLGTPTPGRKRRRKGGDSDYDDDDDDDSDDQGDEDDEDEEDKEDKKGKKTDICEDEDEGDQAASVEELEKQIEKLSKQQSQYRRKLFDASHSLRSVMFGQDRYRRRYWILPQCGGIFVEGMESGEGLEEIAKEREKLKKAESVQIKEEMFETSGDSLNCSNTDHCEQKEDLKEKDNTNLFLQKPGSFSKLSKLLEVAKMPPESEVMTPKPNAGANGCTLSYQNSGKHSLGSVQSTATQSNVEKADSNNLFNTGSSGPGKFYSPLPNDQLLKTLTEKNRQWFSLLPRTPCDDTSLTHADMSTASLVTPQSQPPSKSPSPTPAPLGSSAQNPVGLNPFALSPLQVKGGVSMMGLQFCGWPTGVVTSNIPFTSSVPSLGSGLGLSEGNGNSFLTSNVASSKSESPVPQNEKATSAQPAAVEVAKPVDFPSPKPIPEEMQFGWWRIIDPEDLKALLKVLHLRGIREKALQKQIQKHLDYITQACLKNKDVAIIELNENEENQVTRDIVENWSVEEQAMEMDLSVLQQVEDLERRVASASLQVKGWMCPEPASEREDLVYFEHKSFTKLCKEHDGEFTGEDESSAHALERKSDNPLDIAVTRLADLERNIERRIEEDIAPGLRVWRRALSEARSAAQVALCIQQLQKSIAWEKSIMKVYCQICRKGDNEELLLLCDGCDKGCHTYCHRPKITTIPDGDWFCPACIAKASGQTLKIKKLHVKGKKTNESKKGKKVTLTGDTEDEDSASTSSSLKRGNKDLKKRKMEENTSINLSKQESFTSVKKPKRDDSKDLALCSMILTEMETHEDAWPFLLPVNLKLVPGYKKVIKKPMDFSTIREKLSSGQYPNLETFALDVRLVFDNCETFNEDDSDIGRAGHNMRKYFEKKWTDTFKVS
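Complex of BAZ2B and biotin-H3K14Ac (50 nM apiece) forms over 30 min at RT, then faces library compounds up to 110 uM for another 30 min; AlphaScreen beads added, 20 min dark incubation, luminescence read.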
TbPYK confirm = qHTS of Trypanosoma Brucei Inhibitors: Confirmatory Assay for Cherry-picked Compounds; recombinant TbPYK, Kinase-Glo ATP luminescence; 67% of 890 active; Potency, µM (top dose mostly 76.9 µM), actives largely listed as inhibitors; shares compounds with PLK1 PBD inh; AID 720569, 2013; further: nearly all actives have a fitted effect of over 70% in size
TbPYK ADP-Glo = qHTS of Trypanosoma Brucei Inhibitors: Orthogonal Assay for Cherry-picked Compounds | Potency, µM (top dose mostly 76.9 µM), usual class: inhibitors | 62% of 890 active | recombinant TbPYK, ADP-Glo luminescence, 60 min | shares compounds with PLK1 PBD inh; further: nearly all actives have a fitted effect of over 75% in size
Large screens that a line does not name were inactive (follow-up assays come after a bar, where shown). A selection: hits, their analogues and other compounds. The true share with any hit is near 11%. The call rests on the fitted dose curve; in most records, active means well fitted curve in the direction sought with a large enough effect; inconclusive means small, poorly fitted or top-dose-only effect, or another doubt; inactive means no such curve, though single readings can be large; an effect the other way counts as inactive or inconclusive.

COc1ccc(/C=C2/SC(c3ccc(C)cc3)=NC2=O)cc1OC	JMJD2A Tudor inh 50µM, G9a block 2.8µM, VDR inh 50µM, HP1b chromo inh inconclusive | TbPYK confirm inconclusive | TbPYK ADP-Glo 16µM
O=C1C=CC(=O)N1c1cccc(-c2ccccc2)c1	JMJD2A Tudor inh 50µM, G9a block 1µM, VDR inh 45µM, HP1b chromo inh 32µM, PLK1 PBD inh 2.7µM | TbPYK confirm 4µM | TbPYK ADP-Glo 7.9µM
CCCNC(=O)C1(C)CCN(Cc2cccc(OC(=O)c3ccccc3)c2)C1 (stereo not drawn)	none (no result: JMJD2A Tudor inh, G9a block, VDR inh, HP1b chromo inh, BAZ2B inh)
CCCN(CCC)C(=O)NC1CC(=O)N(c2ccc(OC)cc2)C1 (stereo not drawn)	none
CCN1/C(=C/C(C)=C/c2sc3ccccc3[n+]2CC)Sc2ccccc21	JMJD2A Tudor inh 18µM, G9a block 18µM, HP1b chromo inh inconclusive, BAZ2B inh 22µM | TbPYK confirm inconclusive | TbPYK ADP-Glo inactive
O=C1C=CC(=O)N1CCCCCCN1C(=O)C=CC1=O	JMJD2A Tudor inh 18µM, G9a block 1.6µM, VDR inh 3.2µM, HP1b chromo inh inconclusive, PLK1 PBD inh 3.4µM | TbPYK confirm 7.1µM | TbPYK ADP-Glo 7.1µM
O=C(NCc1ccc(Cl)cc1)c1cnn2ccccc12	none
CCOc1ccc(C2c3[nH]c4ccccc4c3CCN2C(=O)CSc2ccccc2)cc1 (stereo not drawn)	JMJD2A Tudor inh inconclusive (no result: PLK1 PBD inh)
COc1ccc(S(=O)(=O)N2CCCC(C(=O)Nc3cccnc3)C2)cc1Cl (stereo not drawn)	JMJD2A Tudor inh inconclusive, G9a block inconclusive, PLK1 PBD inh 2.7µM | TbPYK confirm inactive | TbPYK ADP-Glo inactive
C[C@H]1CCC/C=C/[C@@H]2C[C@H](O)C[C@H]2[C@H](O)[C@H](S(=O)c2ccc(O)cc2)CC(=O)O1 (stereo partly drawn)	JMJD2A Tudor inh 40µM, VDR inh inconclusive, HP1b chromo inh inconclusive, PLK1 PBD inh 11µM (no result: G9a block, BAZ2B inh) | TbPYK confirm 18µM | TbPYK ADP-Glo 13µM
O=S(=O)(NCCC(c1ccc(F)cc1)c1ccco1)c1ccccc1 (stereo not drawn)	JMJD2A Tudor inh inconclusive, G9a block inconclusive, VDR inh inconclusive, HP1b chromo inh inconclusive, PLK1 PBD inh 21µM | TbPYK confirm inactive | TbPYK ADP-Glo inactive
CCCCCC(=O)/C=C/C=C\C/C=C\C/C=C\CCCC(=O)O	none (no result: JMJD2A Tudor inh, HP1b chromo inh, PLK1 PBD inh, BAZ2B inh)
Cn1cccc1C(=O)C(=O)Nc1cc(Cl)cc(Cl)c1	JMJD2A Tudor inh 16µM, VDR inh inconclusive, PLK1 PBD inh 3µM | TbPYK confirm inactive | TbPYK ADP-Glo inactive
CC(=O)c1cc2ccccc2oc1=O	none
NNC(=S)Nc1ccc(Cl)cc1	JMJD2A Tudor inh inconclusive, G9a block inconclusive
CSc1cnn(Cc2ccccc2)c(=O)c1SCc1ccccc1	G9a block 8.9µM, VDR inh inconclusive, PLK1 PBD inh inconclusive | TbPYK confirm 14µM | TbPYK ADP-Glo 22µM
COc1ccc2nc(Nc3sc4c(c3C(N)=O)CCCC4)sc2c1	JMJD2A Tudor inh inconclusive, G9a block 3.2µM, VDR inh inconclusive, HP1b chromo inh 22µM, PLK1 PBD inh inconclusive, BAZ2B inh inconclusive | TbPYK confirm 6.3µM | TbPYK ADP-Glo 7.9µM
COC(=O)c1sc(NC(=O)c2cc(-c3ccccc3)nc3ccccc23)c(C#N)c1C	G9a block inconclusive, VDR inh inconclusive, HP1b chromo inh 7.9µM, PLK1 PBD inh 2.7µM | TbPYK confirm 7.1µM | TbPYK ADP-Glo 7.1µM
CCc1nnc(SCC(=O)Nc2ccc(N3CCOCC3)cc2)o1	none
O=C1OCCN1CCNCc1cn(-c2ccc(F)cc2)nc1-c1ccccc1Cl	G9a block inconclusive
CCOC(=O)c1nn(-c2ccccc2)c(=O)c2c(NC(C)=O)scc12	none (no result: BAZ2B inh)
CNC(=O)c1c[nH]c2ccc(S(=O)(=O)Nc3cccc(Cl)c3C)cc2c1=O	none (no result: PLK1 PBD inh)
CC(C)Sc1nnc(CNC(=O)C23CC4CC(CC(C4)C2)C3)n1C1CCCCC1	G9a block 20µM | TbPYK confirm 5.6µM | TbPYK ADP-Glo 11µM
O=C(NCc1ccc(F)cc1)c1ccc2c(c1)nnn2C1CCCC1	JMJD2A Tudor inh inconclusive (no result: PLK1 PBD inh)
O=C(Nc1ccc2c(c1)ncn2-c1ccccc1)c1ccco1	G9a block 11µM, PLK1 PBD inh inconclusive | TbPYK confirm 14µM | TbPYK ADP-Glo 4.5µM
Oc1ccc(C23CC4CC(CC(C4)C2)C3)cc1O	JMJD2A Tudor inh 22µM, G9a block 0.71µM, HP1b chromo inh inconclusive, BAZ2B inh inconclusive | TbPYK confirm 20µM | TbPYK ADP-Glo 20µM
O=c1ccc2nc3ccccc3sc-2c1	PLK1 PBD inh 21µM (no result: JMJD2A Tudor inh, G9a block, VDR inh, HP1b chromo inh, BAZ2B inh) | TbPYK confirm 13µM | TbPYK ADP-Glo inconclusive
O=C(NCCS(=O)(=O)N1CCN(c2ccccc2F)CC1)c1cccs1	none
O=C(O)C1OC(Oc2cc3oc(-c4ccccc4)cc(=O)c3c(O)c2O)C(O)C(O)C1O (stereo not drawn)	JMJD2A Tudor inh 20µM, G9a block 40µM | TbPYK confirm 2.8µM | TbPYK ADP-Glo 2.8µM
O=C(O)c1ccc(S(=O)(=O)N2CCCc3ccccc32)cc1	none
CC(C)[C@H](NC(=O)c1ccccc1)C(=O)O	none
COC(=O)c1ccc(CN(C(=O)N2CCN(C)CC2)S(=O)(=O)c2ccc(C)cc2)cc1	none
Cc1ccc(S(=O)c2ccc([N+](=O)[O-])c3nonc23)cc1 (stereo not drawn)	PLK1 PBD inh 1.5µM (no result: JMJD2A Tudor inh, G9a block, VDR inh, HP1b chromo inh, BAZ2B inh) | TbPYK confirm inactive | TbPYK ADP-Glo 11µM
O=C(CCc1ccccc1)NNC(=O)COc1ccc([N+](=O)[O-])cc1	none
COc1ccccc1/C=C/CN1CCC(Oc2ccc(C(=O)N3CCCCC3)cc2)CC1	JMJD2A Tudor inh inconclusive, BAZ2B inh inconclusive (no result: G9a block)
O=[N+]([O-])c1ccc2c(c1)-c1ccccc1C2O (stereo not drawn)	PLK1 PBD inh 8.4µM (no result: JMJD2A Tudor inh, G9a block, VDR inh, HP1b chromo inh, BAZ2B inh) | TbPYK confirm inconclusive | TbPYK ADP-Glo 35µM
Cc1ccc(C(=O)O/N=C(\N)c2ccccn2)c(Cl)c1	none (no result: G9a block) | TbPYK confirm 16µM | TbPYK ADP-Glo inactive

Screening data (PubChem BioAssay)
